Structures are written as SMILES. In all, about 310,000 compounds went through this assay and about 14,000 (4.5%) showed an effect of 50% or more. The effect is printed as a negative number. Only a selection was taken, and strong results are over-represented in it overall.
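Further: peak tail current of the secondary pulse compared with the same well before compound.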

The target of this experiment is human ether-à-go-go-related gene (hERG) potassium channel (human, UniProt Q12809). In words: primary screen, population patch clamp on CHO cells stably expressing hERG; higher = less effect of the substance.
Sequence of human ether-à-go-go-related gene (hERG) potassium channel (Q12809 whole entry, looked up): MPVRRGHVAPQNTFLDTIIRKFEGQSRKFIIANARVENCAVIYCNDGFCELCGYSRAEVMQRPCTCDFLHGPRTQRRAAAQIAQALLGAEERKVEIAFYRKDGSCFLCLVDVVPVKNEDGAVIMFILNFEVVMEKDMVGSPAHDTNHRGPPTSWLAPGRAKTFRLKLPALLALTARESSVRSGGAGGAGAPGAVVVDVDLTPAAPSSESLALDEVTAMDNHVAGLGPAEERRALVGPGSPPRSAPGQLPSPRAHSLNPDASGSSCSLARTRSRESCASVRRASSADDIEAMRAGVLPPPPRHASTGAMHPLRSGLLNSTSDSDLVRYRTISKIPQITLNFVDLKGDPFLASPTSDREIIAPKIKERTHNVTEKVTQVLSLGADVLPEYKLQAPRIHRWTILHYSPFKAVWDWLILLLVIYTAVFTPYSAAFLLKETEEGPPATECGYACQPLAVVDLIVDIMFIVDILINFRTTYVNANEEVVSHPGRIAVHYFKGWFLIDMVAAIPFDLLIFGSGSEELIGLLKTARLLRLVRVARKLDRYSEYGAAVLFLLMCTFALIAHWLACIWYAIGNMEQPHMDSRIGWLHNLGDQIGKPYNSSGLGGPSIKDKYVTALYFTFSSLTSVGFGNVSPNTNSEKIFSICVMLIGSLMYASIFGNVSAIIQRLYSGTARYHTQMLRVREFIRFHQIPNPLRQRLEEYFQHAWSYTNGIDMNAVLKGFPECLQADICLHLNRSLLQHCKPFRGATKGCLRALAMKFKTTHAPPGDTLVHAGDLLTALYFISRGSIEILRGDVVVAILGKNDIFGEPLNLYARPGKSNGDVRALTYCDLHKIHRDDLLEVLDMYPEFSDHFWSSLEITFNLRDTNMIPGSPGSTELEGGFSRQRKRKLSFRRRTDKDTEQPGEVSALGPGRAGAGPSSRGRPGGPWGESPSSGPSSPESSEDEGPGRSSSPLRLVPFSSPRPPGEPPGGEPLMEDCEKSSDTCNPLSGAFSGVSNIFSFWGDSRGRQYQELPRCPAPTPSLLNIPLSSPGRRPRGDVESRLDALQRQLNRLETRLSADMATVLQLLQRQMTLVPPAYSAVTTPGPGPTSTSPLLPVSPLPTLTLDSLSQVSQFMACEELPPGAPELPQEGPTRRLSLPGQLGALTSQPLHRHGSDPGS
As to `Cc1cccc2c1N(CCOc1ccc(C(C)(C)C)cc1)C(=O)C2=O`, the “hERG current change (%, negative = inhibition) at 10uM” value amounted to -7.48%.
As for `Cc1ccnc(NS(=O)(=O)c2cccc([N+](=O)[O-])c2)c1`, the “hERG current change (%, negative = inhibition) at 10uM” value is given as 0.0315%.
With `CCOC(=O)c1cc(C)sc1NC(=O)CSc1nccn1C` the figure was -19.9%; with `COc1ccc2nc(C)cc(N3CCN(c4ccccc4)CC3)c2c1`, -66.7%; with `C=CCn1c(O)c(C(C)=NC2CCN(Cc3ccccc3)CC2)c(=O)[nH]c1=O`, -55.7%.
In the case of `O=C(c1cccc(Oc2ccc([N+](=O)[O-])cc2)c1)N1CCOCC1`, the “hERG current change (%, negative = inhibition) at 10uM” value is recorded as -34.3%.
With `Cc1cc(C)c(OCC(=O)N/N=C/c2ccco2)c(C)c1` the figure was -3.8%; with `CN(CC(=O)Nc1ccc(Cl)cc1)C(=O)CCNC(=O)c1ccc(Cl)cc1`, -67.7%.
With `COc1cc(C(=O)NCCN2CCCC2)cc(OC)c1OC.Cl`, the “hERG current change (%, negative = inhibition) at 10uM” value is 9.26%.
With `CCc1noc(C)c1C(=O)OCC(=O)c1ccc(OC)c(OC)c1` the figure was -5.3%; with `CN(C)CCCN(C(=O)c1ccc(S(=O)(=O)N2CCCC2)cc1)c1nc2ccc(Br)cc2s1.Cl`, -47.9%; with `Cc1ccc(CN2CCN(CC(=O)O)C2=O)cc1`, 41.5%.
With `COCCNC(=O)c1cccc(OC2CCN(Cc3ccc(Cl)c(F)c3)CC2)c1` the figure was -37.5%; with `CCc1cc(CNC(=O)c2cccc(OC3CCN(S(C)(=O)=O)CC3)c2)on1`, -70.3%; with `CCNS(=O)(=O)c1ccc(CCC(=O)NCc2ccccn2)cc1`, 13.5%.
With `CCOC(=O)c1csc(NNC=O)n1` the figure was 6.73%; with `Cc1ccc(CC(=O)N2CC(C)OC(C)C2)cc1` (stereo not drawn), 9.85%.
For `CCN1C(=NCc2cccc(Cl)c2)N[C@@H](c2cccc(F)c2)C(C(=O)OC)=C1C`, the “hERG current change (%, negative = inhibition) at 10uM” value is -41.4%.
In the case of `COc1ccc(OC)c(Nc2cc(-c3ccccc3)nc(N)n2)c1`, the “hERG current change (%, negative = inhibition) at 10uM” value is recorded as -55.9%.
Take `CCCCNC(=S)Nc1ccc2nc3n(c(=O)c2c1)CCCCC3`: the “hERG current change (%, negative = inhibition) at 10uM” value was -43.6%.
For `CN(C)C1(CNC(=O)c2ccc(NS(=O)(=O)c3ccc(Cl)c(Cl)c3)cc2)CCCCC1`, the “hERG current change (%, negative = inhibition) at 10uM” value is reported as -74.1%.
Next, `CCOc1ccc(CCNC(=O)CCC(=O)N2CCOc3ccccc32)cc1OCC`: -7.82%; `CN1CCN(C(=O)/C(=C/c2ccc([N+](=O)[O-])cc2)NC(=O)c2ccccc2)CC1`: -81.5%.
With `Cc1ccc(OCC(=O)Nc2ccc(CN3CCOCC3)cc2)cc1C` the figure was -39.3%; with `O=c1cc(CO)occ1OCc1cccc(F)c1`, -9.93%.
With `Cc1ccc(OCC(O)CN2CCCC2)cc1` (stereo not drawn) the figure was 11.5%; with `CCOc1c2ccc(C(=O)NCCCCc3ccccc3)cc2nn1CC`, -14.1%.
With `COCCN1C(=O)/C(=C/c2ccc(OCc3ccc(C(=O)O)cc3)c(OC)c2)SC1=Nc1ccccc1`, the “hERG current change (%, negative = inhibition) at 10uM” value turned out to be 7.58%.
With `Cc1ccc(S(=O)(=O)Nc2ccccc2)cc1C(=O)N1CCCC1` the figure was -4.95%.
In the case of `CC(C)CCOC(=O)C[N+](C)(C)CCOC1CC2CCC1(C)C2(C)C.[Cl-]` (stereo not drawn), the “hERG current change (%, negative = inhibition) at 10uM” value is listed as -16.3%.
With `CC1CC(C)CN(C(=O)c2cc(-c3ccncc3)nc3ccccc23)C1` (stereo not drawn) the figure was -35.5%; with `COc1ccc(S(=O)(=O)N2CCN(c3ccc(C)cc3C)CC2)cc1OC`, 5.72%; with `O=C(NCCN1CCOCC1)c1cc(Sc2ccc(F)cc2F)nc2ccccc12`, -42.8%.
On to `CN(C(=O)C1CCC(=O)N(CCCN2CCCC2=O)C1)C(C1CC1)C1CC1` (stereo not drawn), for which the “hERG current change (%, negative = inhibition) at 10uM” value is recorded as 12.1%.
Next, `COCCn1cnnc1SCC(=O)Nc1cccc(S(=O)(=O)N2CCCCC2)c1`: -17.8%; `CC(C)[C@H](NC(=O)c1cccc(S(=O)(=O)N2CCCC2)c1)c1nc2ccccc2[nH]1`: 9.05%.
Consider `O=C1CC[C@@H](CN(Cc2ccccn2)Cc2nc(-c3ccc(C(F)(F)F)cc3)no2)N1`, for which the “hERG current change (%, negative = inhibition) at 10uM” value is reported as -62.7%.
With `O=C(Nc1cc(C(F)(F)F)ccc1-n1cnc2ccccc21)c1ccccc1` the figure was -32%.
Next, `Cc1ccc(C)c(NC(=O)C2CCCN2C(=O)OC(C)(C)C)c1` (stereo not drawn): 1.04%.
With `CN(C)CC1CCCCC1OC(=O)c1ccc(Br)cc1.Cl` (stereo not drawn) the figure was -7.82%.
Regarding `COc1ccc(N(C2=NCCCS2)S(=O)(=O)c2ccc(C(C)(C)C)cc2)cc1`, the “hERG current change (%, negative = inhibition) at 10uM” value was 0.221%.
With `Cc1ccc(NC(=O)c2cccc(S(=O)(=O)N(C)C3CCCCC3)c2)nc1` the figure was -34.7%; with `C=C(c1ccccc1O)n1ccnc1`, 27.8%; with `CC(C)(C)NC(=O)C(c1ccccn1)N(C(=O)C1CSC(=O)C1)c1ccc(F)cc1` (stereo not drawn), 6.26%.
With `O=C(Nc1ccc(C(=O)N2CCCC2)cc1)c1ccc2c(c1)OCO2`, the “hERG current change (%, negative = inhibition) at 10uM” value was -0.403%.
Consider `CN(CC(=O)NCCc1ccc(F)cc1)Cc1ccccc1`, for which the “hERG current change (%, negative = inhibition) at 10uM” value worked out at -2.73%.
For the molecule `O=C(CCC(=O)N1CCOCC1)c1ccc(F)cc1`, the “hERG current change (%, negative = inhibition) at 10uM” value is reported as 36.5%.
Next, `O=C(c1ccccc1)N1N=C(c2ccccc2O)CC1c1ccccc1` (stereo not drawn): 6.88%.
`COc1cccc(CNCCc2c[nH]c3ccccc23)c1OCc1ccccc1.Cl`: the “hERG current change (%, negative = inhibition) at 10uM” value was -47%.
On to `COc1ccc(OC)c(NC(=O)c2ccccc2NC(=O)c2ccco2)c1`, for which the “hERG current change (%, negative = inhibition) at 10uM” value is recorded as -75.6%.
With `COc1ccc(/C=N/NC(=O)C(=O)Nc2ccccn2)cc1OC` the figure was -27.2%; with `CCOc1ccc(C)cc1S(=O)(=O)n1ccc(C)n1`, 4.82%.
With `CN(CCCN1CCOCC1)C(=O)c1cc(COc2cccc(C(F)(F)F)c2)on1` the figure was -40.5%; with `O=C(O)C(=O)O.O=[N+]([O-])c1ccc(S(=O)(=O)N2CCN(Cc3c[nH]c4ccccc34)CC2)cc1`, -54.5%.

(Values after article PMC4336329 (PLoS ONE, 2015).)
